The results in this text go back to PubChem BioAssay (NCI).

Common to all, as to experiment: NCI-60 one-dose screen, 48 h (100 = growth as untreated, 0 = no growth, -100 = all killed)
In one assay the test system is HT29 colon. The settings on record: 10 µM unless noted.
In a further assay the test system is SNB-75 CNS. The note with it: 10 µM unless noted.
The subject of a further assay is SNB-19 CNS. The note with it: 10 µM unless noted.
Another assay concerns U251 CNS. The note with it: 10 µM unless noted.
Another assay has as its system PC-3 prostate. The settings on record: 10 µM unless noted.
Another assay has as its system SK-MEL-5 melanoma. The note with it: 10 µM unless noted.
For the next assay, the system named is UACC-62 melanoma. The settings on record: 10 µM unless noted.
A further assay has as its system LOX IMVI melanoma. The note with it: 10 µM unless noted.
For a further assay, the system named is SK-MEL-28 melanoma. The note with it: 10 µM.
The subject of another assay is SK-MEL-2 melanoma. The note with it: 10 µM unless noted.
In the next assay the test system is EKVX NSCLC. The note with it: 10 µM unless noted.
A further assay concerns SN12C renal. The note with it: 10 µM unless noted.
Another assay relates to UO-31 renal. The settings on record: 10 µM unless noted.
In the next assay the test system is TK-10 renal. The note with it: 10 µM unless noted.
For the next assay, the system named is ACHN renal. The note with it: 10 µM unless noted.
A further assay concerns CAKI-1 renal. The settings on record: 10 µM unless noted.
Another assay relates to A498 renal. The settings on record: 10 µM unless noted.
In another assay the test system is CCRF-CEM leukemia. The settings on record: 10 µM unless noted.
A further assay concerns MOLT-4 leukemia. The note with it: 10 µM unless noted.
A further assay concerns SR leukemia. The settings on record: 10 µM unless noted.

The panel holds about 83,000 compounds, 20% with a hit somewhere; the sample as a whole holds those more often.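 Testing used 96-well plates and a 48-hour single-concentration exposure. Example: -40 means 40% of the starting cells died.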 Unmarked numbers belong to inactive results. The source made the active and inactive calls. The calls were made as follows: active = growth percent below 10; inactive = the rest.

For `COc1cc2nc(NC3CCCC3)nc(NC3CCN(C(C)C)CC3)c2cc1OC`, the growth in the assay on HT29 colon was 17.3%; in the assay with SNB-75 CNS it was 61.2%; with SNB-19 CNS, 88%; in the assay with U251 CNS it was 45%; in the assay on PC-3 prostate, 71.1%; in the assay on SK-MEL-5 melanoma, 67.6%. Further, the growth is 94.6% with UACC-62 melanoma; 84.4% in the assay with LOX IMVI melanoma; 87.1% with SK-MEL-28 melanoma; 101% with SK-MEL-2 melanoma; 81.6% in the assay on EKVX NSCLC; 97.3% in the assay with SN12C renal. In addition, the growth with UO-31 renal was 79.5%; with TK-10 renal, 71.7%; in the assay on ACHN renal, 86.9%; in the assay with CAKI-1 renal it was 98.2%; with A498 renal, 97.4%; with CCRF-CEM leukemia, 66.4%. The growth is 54.1% with MOLT-4 leukemia and -1.77% (active) in the assay on SR leukemia.
Take `O=C(NCc1ccccc1)C1CN(c2ccc(Cl)cc2)N(c2ccc(Cl)cc2)C1=O` (stereo not given): the growth in the assay on HT29 colon was 48.8%; in the assay on SNB-75 CNS, 82.9%; in the assay on SNB-19 CNS it was 84.9%; with U251 CNS, 84.2%; in the assay with PC-3 prostate, 67.9%; with SK-MEL-5 melanoma, 83.3%. The growth in the assay with UACC-62 melanoma was 58.7%; with LOX IMVI melanoma, 88.4%; in the assay on SK-MEL-28 melanoma it was 88.9%; in the assay with SK-MEL-2 melanoma, 85.8%; in the assay with EKVX NSCLC, 87.8%; with SN12C renal, 91%. The growth with UO-31 renal is 55.9%; in the assay with TK-10 renal, 95.7%; with ACHN renal it was 94.7%; in the assay with CAKI-1 renal, 75.4%; in the assay with A498 renal it was 73.4%; in the assay on CCRF-CEM leukemia, 73.4%. For the same compound, the values for the growth with MOLT-4 leukemia and in the assay with SR leukemia were 64.3% and 34.3%, respectively.
For `Nc1ccc(-c2ccc(-c3ccccc3N)c3[nH]c4ccccc4c23)cc1`, the growth with HT29 colon is 13.9%; with SNB-75 CNS, 28.4%; in the assay on SNB-19 CNS, 39%; in the assay on U251 CNS, 35.4%; in the assay on PC-3 prostate it was 24.9%; in the assay on SK-MEL-5 melanoma it was 6.03% (active). In addition, the growth with UACC-62 melanoma is 25.4%; with LOX IMVI melanoma, 27.7%; in the assay with SK-MEL-28 melanoma, 51%; in the assay with SK-MEL-2 melanoma, 19.5%; with EKVX NSCLC, 34.9%; with SN12C renal, 32.7%. Further, the growth in the assay with UO-31 renal was 22.5%; in the assay on TK-10 renal it was 23.8%; in the assay on ACHN renal it was 32.1%; in the assay with CAKI-1 renal, 25.4%; with A498 renal, 20.6%; in the assay with CCRF-CEM leukemia, 13%. The growth with MOLT-4 leukemia is 22%; in the assay with SR leukemia, 19.6%.
In the case of `Clc1ccc(Oc2ccc(Nc3ncnc4onc(-c5ccccc5)c34)cc2)c(Cl)c1`, the growth in the assay on HT29 colon was 84.2%; with SNB-75 CNS, 83.5%; in the assay with SNB-19 CNS, 106%; in the assay with U251 CNS it was 102%; in the assay with PC-3 prostate, 94.2%; in the assay on SK-MEL-5 melanoma, 93.4%. Also, the growth with UACC-62 melanoma was 81%; in the assay with LOX IMVI melanoma, 98.4%; in the assay on SK-MEL-28 melanoma it was 102%; with SK-MEL-2 melanoma, 104%; in the assay on EKVX NSCLC it was 103%; in the assay on SN12C renal, 94%. Besides, the growth in the assay with TK-10 renal was 105%; in the assay on ACHN renal, 105%; with CAKI-1 renal, 90.6%; in the assay with A498 renal, 103%; in the assay on CCRF-CEM leukemia it was 98.1%; in the assay with MOLT-4 leukemia, 89.8%. The growth with SR leukemia is 80.6%.
`Cc1ccc2c(n1)C(=O)C(Oc1ccc(Br)cc1)=CC2=O`: the growth in the assay on HT29 colon is 97.6%; in the assay on SNB-75 CNS it was 82.2%; with SNB-19 CNS, 96.6%; in the assay with U251 CNS, 94.5%; in the assay with PC-3 prostate, 95%; with SK-MEL-5 melanoma, 93.6%. Further, the growth in the assay on UACC-62 melanoma was 95.9%; with LOX IMVI melanoma it was 84.2%; with SK-MEL-28 melanoma it was 116%; with SK-MEL-2 melanoma it was 91.7%; in the assay on EKVX NSCLC, 104%; in the assay with SN12C renal, 93.5%. Also, the growth is 84.3% with UO-31 renal; 103% in the assay with TK-10 renal; 7.34% (active) in the assay on ACHN renal; 97.5% in the assay on CAKI-1 renal; 62% in the assay with CCRF-CEM leukemia; 87.9% in the assay on MOLT-4 leukemia. In the assay on SR leukemia, the growth is 92.1%.
For the compound `CCCC(=O)CC(C)=O.CCCC(=O)CC(C)=O.[Cu]`, the growth is 94.9% in the assay with HT29 colon; 116% with SNB-75 CNS; 110% in the assay on SNB-19 CNS; 99.9% with U251 CNS; 76.3% in the assay on PC-3 prostate; 103% in the assay on SK-MEL-5 melanoma. In addition, the growth in the assay with UACC-62 melanoma was 105%; with LOX IMVI melanoma, 86.5%; in the assay with SK-MEL-28 melanoma it was 106%; in the assay with SK-MEL-2 melanoma, 113%; with EKVX NSCLC, 106%; in the assay with SN12C renal, 110%. Further, the growth was 102% with UO-31 renal; 105% in the assay with ACHN renal; 103% with CAKI-1 renal; 122% in the assay on A498 renal; 107% with CCRF-CEM leukemia; 99.2% in the assay on MOLT-4 leukemia. The growth with SR leukemia was 85.6%.
`CC1=C(C(=O)OCC2CCN(C(=O)OC(C)(C)C)CC2)[C@H](c2cccc(Br)c2)C2=C(CC(C)(C)CC2=O)N1`: the growth is 16.7% with HT29 colon; 47.8% in the assay on SNB-75 CNS; 42.5% in the assay with SNB-19 CNS; 30% in the assay on U251 CNS; 17.5% with PC-3 prostate; -32.8% (active) in the assay on SK-MEL-5 melanoma. Besides, the growth was 36.1% with UACC-62 melanoma; 17.5% in the assay with LOX IMVI melanoma; 50.1% in the assay with SK-MEL-28 melanoma; 61.1% with SK-MEL-2 melanoma; 49.4% in the assay with EKVX NSCLC; 31.2% in the assay with SN12C renal. Besides, the growth in the assay with TK-10 renal is 38.9%; with ACHN renal it was 27.9%; in the assay on CAKI-1 renal, 26.6%; in the assay on A498 renal, 49.5%; with CCRF-CEM leukemia, 17.9%; in the assay with MOLT-4 leukemia it was 4.54% (active).
